Bioassay records as filed in PubChem BioAssay.
UDG counter – Primary qHTS assay for inhibitors of Activation Induced Cytidine Deaminase (AID): UDG Counterscreen signal; actives 0.14% (n = 91,000); FRET deamination/UDG coupled assay, UDG read, 4 h; Potency, µM (titrated, usually from 115 µM), inactives show top-dose activity change, negative = inhibition, usual class: inhibitors; AID 1347430, 2020; further: nearly all actives have a fitted effect of over 65% in size
AID inh – Primary qHTS assay for inhibitors of Activation Induced Cytidine Deaminase (AID): AID signal; Single-stranded DNA cytosine deaminase (Homo sapiens), Q9GZX7; AID deamination FRET fluorescence, UDG-coupled, 4 h; actives 0.32% (n = 91,000); Potency, µM (titrated, usually from 115 µM), hits mostly inhibitors; AID 1347428, 2020; further: nearly all actives have a fitted effect of over 25% in size
Target sequence (Q9GZX7 whole entry, looked up): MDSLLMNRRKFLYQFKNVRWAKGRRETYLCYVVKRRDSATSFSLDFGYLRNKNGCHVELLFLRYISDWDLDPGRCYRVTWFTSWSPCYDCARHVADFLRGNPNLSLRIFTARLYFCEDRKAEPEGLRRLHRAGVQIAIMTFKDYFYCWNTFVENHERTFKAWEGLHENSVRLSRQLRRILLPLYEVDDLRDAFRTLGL
An asterisk follows results filed as active; i = inactive; ? = inconclusive; ! = not confirmed by another sample; [ ] = dose if it differs, or a comment. A selection: hits, their analogues and other compounds. The true share with any hit is near 0.47%. The call rests on the fitted dose curve; in most records, active means well fitted curve in the direction sought with a large enough effect; inconclusive means small, poorly fitted or top-dose-only effect, or another doubt; inactive means no such curve, though single readings can be large; an effect the other way counts as inactive or inconclusive. On the % scale 0 is the no-effect control and ±100 the full control effect; potency means the concentration at half of the fitted maximal effect.

SMILES	UDG counter	AID inh
Cc1ccc(S(=O)(=O)C(CNC(=O)COc2ccccc2)c2cccs2)cc1 (stereo unspecified)	-28%	45µM*
NC(=O)C(OC(=O)c1ccccc1)C(OC(=O)c1ccccc1)C(=O)O (stereo unspecified)	-9%	i
Cn1cc(C(=O)N2CCN(c3cccc(C(F)(F)F)c3)CC2)c2c3ccccc3n(C)c2c1=O	79µM*	?
CCN(C(=O)c1cc2c(=O)n3cccc(C)c3nc2s1)c1ccc(C)c(C)c1	-2%[57.5 µM]	?
CCOc1ccc(CCNC(=O)c2cc3c(-c4ccc(OC)c(OC)c4)nn(C)c3s2)cc1OCC	79µM*	?
CCOC(=O)c1ccc(-c2ccc(/C=C/C(=O)c3ccccc3)o2)cc1	13%	i
COc1ccc(N(C(=O)c2cccc(C)c2)S(=O)(=O)c2ccc(Cl)cc2)cc1	?	i
COc1ccccc1N1CCN(C(=O)c2cn(CC(C)C)c(=O)c3c2c2ccccc2n3C)CC1	-5%	i
Cc1noc2ncnc(NCCc3ccccc3)c12	-4%	?
CC1=CC(=C(C#N)C#N)CC(C)(C)C1	7%	i
Cc1cccc(Cn2c(=O)n3nc(-c4ccccc4)nc3c3ccccc32)c1	-20%	79µM*
COc1ccc(CCN2CCC(CNC(=O)c3cnn(-c4cccc(Cl)c4)c3C3CCN(C(=O)OC(C)(C)C)CC3)CC2)cc1	-17%	35µM*
N#C/C(=C\c1ccnc2ccccc12)c1nc2ccccc2s1	79µM*	?
Cc1cccc(NC(=O)CCN2CCN(Cc3cccc4ccccc34)CC2)c1	79µM*	?
Cc1ccc(-c2noc(CSc3nnc(C)n3-c3ccc(C)cc3)n2)cc1	-21%	?
Cc1nc(-c2ccc(F)cc2)sc1CCNC(=O)c1cccs1	79µM*	?
CC(=O)Nc1ccc(Sc2ncccn2)cc1	7%	i
COc1ccc(C(=O)Nc2nc3nc(C)c(Cl)c(=O)n3[nH]2)cc1	-5%	i
CCn1cc(C(=O)NCCc2ccc(OC)c(OC)c2)c(=O)c2cc(S(=O)(=O)N3CCCCCC3)ccc21	-15%	i
COC(=O)c1sc(N2C(=O)C(=O)/C(=C(/O)c3ccc(C)c(F)c3)C2c2ccccc2F)nc1C (stereo unspecified)	-5%	79µM*
CC(=O)N1N=C(c2c(-c3ccccc3)c3cc(Cl)ccc3n(C)c2=O)CC1c1cccs1 (stereo unspecified)	-18%	45µM*
Cc1ccn2c(Nc3ccccc3)c(-c3c[nH]c4ccccc34)nc2c1	6%	i
Cc1ccc(C)c(NC(=O)CN(C)C(=O)c2cccc(S(=O)(=O)NCC3CCCO3)c2)c1 (stereo unspecified)	3%	i
CCCCNC(=O)NC(=O)CN(C)CCCc1ccccc1	6%	i
CCc1ccc(NC(=O)Cn2cc(OC)c(=O)cc2CSc2ccc(F)cc2)cc1	0%	i
SMILES	UDG counter	AID inh
CC(C)CCn1c(C2CC(=O)N(Cc3ccc(F)cc3)C2)nc2ccccc21 (stereo unspecified)	-1%	i
CC(=O)N1CCc2c(sc3nc(SCC(C)C)n(-c4ccc(F)c(Cl)c4)c(=O)c23)C1	0%	i
COc1cccc(NCCC#N)c1	8%	i
O=C(O)c1ccccc1NS(=O)(=O)c1ccc(N/N=C/c2c(-c3ccccc3)[nH]c3ccccc23)c([N+](=O)[O-])c1	-6%	?
O=c1[nH]nc(-c2ccc(N3CCCCC3)c([N+](=O)[O-])c2)c2ccccc12	-1%	i
Cc1cc2nc(COC(=O)c3cccc(NC(=O)c4ccc(C(C)(C)C)cc4)c3C)cc(=O)n2o1	4%	i
Cc1cc(C)cc(OCC(=O)N(Cc2cccs2)c2ccc(Cl)cc2)c1	-5%	22µM*
COc1ccc(CNC(=O)c2cnn3c(C)c(Cc4c(F)cccc4Cl)c(C)nc23)cc1	-17%	35µM*
Oc1ccc(C2(c3ccccc3)C=Cc3c(ccc4ccccc34)O2)cc1 (stereo unspecified)	1%	i
COC(=O)C1CCN(S(=O)(=O)c2cc3c4c(c2)CC(=O)N4CCC3)CC1	0%	i
CCC(C)NC(=O)Nc1sc(C)c(C)c1C#N (stereo unspecified)	2%	i
COc1ccc(-c2nc(C)c(CCNC(=O)c3cccs3)s2)cc1OC	-9%	i
Cc1ccc(C)c(N2CCN(C(=O)c3cn(CC(C)C)c(=O)c4c3c3ccccc3n4C)CC2)c1	?	28µM*
O=C(CSc1nnc(-c2ccccc2Cl)o1)N1CCCc2ccccc21	-17%	28µM*
COc1ccc(CNC(=O)c2ccc(-c3nc(CS(=O)c4ccc(C)cc4)c(C)o3)cc2)cc1 (stereo unspecified)	89µM*	?
O=C(O)Cc1ccc(N2C(=O)C(=O)/C(=C(/O)c3ccccc3Cl)C2c2ccccc2F)cc1 (stereo unspecified)	-2%	i
COc1ccc2c(C)c(CC(=O)Nc3cccc(Br)c3)c(=O)oc2c1OC	3%	i
CC1CCN(S(=O)(=O)c2cc3c4c(c2)CC(=O)N4CCC3)CC1	-25%	i
COc1ccccc1N1CCN(CCCNC(=O)c2cnn(-c3ccc(C)c(C)c3)c2C2CCN(C(=O)OC(C)(C)C)CC2)CC1	12%	50µM*
Cc1cccc(CN2CCC(CNc3ncnc4onc(-c5ccc(Cl)cc5)c34)CC2)c1	-22%	20µM*
CCc1ccc(Nc2nc3ccccc3nc2NS(=O)(=O)c2ccccc2)cc1	3%	28µM*!
Cc1ccc(Cl)cc1N1CCN(C(=O)Cn2cnc3nc4c(cc3c2=O)CCCC4)CC1	?	40µM*
Cc1oc2c(C)c3o/c(=N/O)c4c(c3cc2c1C)CCCC4	7%	i
Fc1ccc(CNc2nc(-c3ccccc3)cc(C(F)(F)F)n2)cc1	-21%	45µM*
N#Cc1nc(C2CC2)oc1N1CCN(C(=O)c2ccc[nH]c2=O)CC1	5%	i
SMILES	UDG counter	AID inh
Cc1ccc(-c2c(NC(=O)CN3CCC(C(N)=O)CC3)oc3ccccc3c2=O)cc1	-6%	i
CC(=O)N1N=C(c2ccc(C)cc2)CC1c1cn(-c2ccccc2)nc1-c1cccs1 (stereo unspecified)	-6%	i
CCc1ccc(-c2nc3c(c(SCc4ccccc4)n2)Cc2c(CO)cnc(C)c2O3)cc1	-7%	i
COc1cc(C)cc2oc(=O)c(CC(=O)O)c(C)c12	-2%	i
O=C(O)COc1ccc(/C=C2/NC(=O)NC2=O)cc1Br	4%	i
Cc1ccc(/C(O)=C2\C(=O)C(=O)NC2c2ccc(C)cc2)cc1 (stereo unspecified)	-12%	i
CCOc1ccc(-c2noc(CSc3nnc(-c4ccccc4)n3-c3ccccc3)n2)cc1	-1%	i
CSc1ccc(/C=N/Nc2ccc(F)cc2F)cc1	-23%	i
CCOCCCNC(=O)Cn1cc2c(n1)-c1c(oc(C(=O)N3CCCC3)c1C)CC2	?	79µM*
Cc1ccc(SCc2ccc(C(=O)Nc3cc(C)ccc3C)cc2)cc1	-15%	i
O=C(O)c1cc(-n2c(/C=C\c3ccc(F)cc3)nc3ccccc3c2=O)ccc1Cl	89µM*	?
C=CCOc1ccccc1N	2%	i
COc1cccc(/C=C(\C#N)c2nc3ccccc3c(=O)[nH]2)c1OC	0%	i
Cc1cc(C)c2c(-n3cccc3)c(C(=O)NCC(C)c3ccccc3)sc2n1 (stereo unspecified)	-10%	?
